Screening results: PubChem BioAssay, National Center for Advancing Translational Sciences (NCATS)
Shown are actives, neighbours in structure and some others; about 1.1% of the full set was active somewhere.
IDH1 R132H inh – qHTS for Inhibitors of mutant isocitrate dehydrogenase 1 (IDH1): qHTS | hit rate 0.093% among 390,000 | IDH1-R132H enzyme, NADPH consumption, diaphorase/resazurin fluorescence | Potency, µM (titrated, usually from 76.6 µM), without a hit: at the top dose activity change, negative = inhibition, most hits filed as inhibitors; also: % is scaled to controls: 0 for no effect and ±100 for the full control effect; nearly all actives have a fitted effect of over 65% in size
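IDH1-R132H (0.5 ug/mL dispensed) in pH 7.5 Tris buffer was preincubated 30 min with compound, then given a substrate mix of 0.016 mM NADPH and 2 mM alpha-KG for 80 min at room temperature; remaining NADPH was read by diaphorase/resazurin fluorescence.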
HttQ103 aggreg – qHTS Multiplex Assay to Identify Dual Action Probes in a Cell Model of Huntington: Aggregate Formation (GFP) | hit rate 1.1% among 220,000 | Potency, µM (doses to about 46.1 µM), without a hit: top-dose activity change, negative = inhibition, hits mostly inhibitors | PC12 HttQ103-GFP aggregates, Acumen cytometry, 40 h; also: % is scaled to controls: 0 for no effect and ±100 for the full control effect; nearly all actives have a fitted effect of over 60% in size
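PC12 cells stably carrying ecdysone-inducible HTT exon 1 Q103–GFP were induced with tebufenozide (100 nM final) and treated with library compounds in titration. GFP aggregates in lysates were counted by laser scanning cytometry.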
HTT ATP protect – qHTS Multiplex Assay to Identify Dual Action Probes in a Cell Model of Huntington: Cytoprotection (ATP) | hit rate 0.14% among 230,000 | Potency, µM (doses to about 56.4 µM), for the others: cytoprotection (ATP increase), most hits filed as activators | AID 1471, 2008 | PC12 HTT-Q103 induced, cytoprotection, ATP luminescence, 40 h; also: % of control where 0% means no effect; nearly all actives have a fitted effect of over 45% in size
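PC12 cells stably carrying ecdysone-inducible Htt exon 1 (Q103)–GFP were induced with 100 nM tebufenozide (final) alongside library compounds in a dose series. Cytoprotection was scored as retained ATP by ATPlite luminescence.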
NPSR antag – qHTS Assay for Antagonists of the Neuropeptide S Receptor: cAMP Signal Transduction | CHO-NPSR cells, cAMP TR-FRET, antagonist mode | Potency, µM (titrated, usually from 38.3 µM), for the others: at the top dose activity change, negative = inhibition, most hits filed as inhibitors | hit rate 1% among 220,000 | AID 1461, 2008; also: % is scaled to controls: 0 for no effect and ±100 for the full control effect; nearly all actives have a fitted effect of over 50% in size
Target sequence (Q6W5P4 whole entry, looked up): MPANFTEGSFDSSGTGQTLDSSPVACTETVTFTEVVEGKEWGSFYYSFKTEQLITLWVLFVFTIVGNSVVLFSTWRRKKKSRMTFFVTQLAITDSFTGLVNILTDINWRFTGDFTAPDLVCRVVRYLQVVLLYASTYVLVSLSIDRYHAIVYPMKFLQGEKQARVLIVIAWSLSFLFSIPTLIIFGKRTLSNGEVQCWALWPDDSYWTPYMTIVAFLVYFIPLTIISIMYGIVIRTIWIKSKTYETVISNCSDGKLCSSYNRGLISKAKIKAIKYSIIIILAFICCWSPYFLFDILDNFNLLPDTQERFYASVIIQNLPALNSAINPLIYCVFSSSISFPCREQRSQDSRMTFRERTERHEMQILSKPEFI
AT treatment – qHTS Assay for Identifying a Potential Treatment of Ataxia-Telangiectasia | F2112 A-T fibroblasts, KAP-1 phosphorylation AlphaLISA; neocarzinostatin DNA damage 30 min before lysis | Potency, µM (doses to about 57.5 µM), without a hit: at the highest dose activation, hits mostly activators | hit rate 0.19% among 320,000; also: % of control where 0% means no effect; nearly all actives have a fitted effect of over 45% in size
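hTERT-immortalized A-T patient fibroblasts (F2112), 500 cells/well in OPTI-MEM, 1% FBS, got compounds for 60 min, then NCS for 30 min at 37C. Lysates were then assayed for phospho-KAP-1 by AlphaLISA (anti-pKAP1 donor, anti-KAP1 acceptor beads), 6 hr at 25C.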
* marks the source's active call; other numbers are inactive results; u = inconclusive; x = no result given; [ ] = remark or other dose. Calls follow the shape of the dose curve; as a rule, active = well fitted curve in the direction sought with a large enough effect; inconclusive = small, poorly fitted or top-dose-only effect, or another doubt; inactive = no such curve, though single readings can be large; an effect the other way counts as inactive or inconclusive. Potency is read from the fitted curve at half-maximal effect.

SMILES	IDH1 R132H inh	HttQ103 aggreg	HTT ATP protect	NPSR antag	AT treatment
O=C(O)C[C@H]1OCC=C2C[N@@+]3([O-])CC[C@]45c6ccccc6N[C@@H]4[C@@H]1[C@H]2C[C@H]53	x	x	-14%[10 µM]	x	x
CCOC(=O)c1c(NC(=O)CSc2ncnc3ccccc23)sc(C(C)=O)c1C	-2%	-22%	2.5µM*	10%	10%
Clc1ccc(-c2csc(=Nc3cccnc3)n2CCCn2ccnc2)cc1Cl	-1%	11µM*	-17%[10 µM]	-23%	-8%
COc1ccc(NC(=O)Cn2nnc(-c3ccccc3NC(=O)C3CC3)n2)cc1	-1%	7%	-7%	-11%[46.1 µM]	1%
CCOC(=O)C1=C(O)C(=O)N(Cc2ccccc2)C1	-3%	x	1%	x	1.1µM*
CC1=CC(C)(C)N2C(=O)C3(C(C#N)=C(N)OC4=C3C(=O)CCC4)c3c(C)c(C)cc1c32 (configuration not stated)	-3%	20%	-15%	-14%[46.1 µM]	-5%
CC1=C(C)/C(=N\OS(=O)(=O)c2ccccc2)C=CC1=O	7%	u	-118%	5µM*	-5%
CCCCCCCCOC(=O)c1c(CSC(=N)N)n(C)c2cc(Br)c(OC(C)=O)cc12	u	6%[9.22 µM]	-18%[10 µM]	u	-3%
CCN(CC)S(=O)(=O)c1ccc(Oc2ccc(S(=O)(=O)N(CC)CC)cc2)cc1	3%	2.8µM*	-19%	-4%[46.1 µM]	0%
CCOC(=O)/C(=C\c1cccnc1)C(=O)c1cc(C(C)=O)c(Nc2ccccc2)s1	u	u	-35%	3.2µM*	-5%
O=[N+]([O-])c1cc(Cl)c(O)c2ncccc12	13%	7.9µM*	-165%	-40%	-5%
CNc1sc(C(=O)c2cccs2)c(N)c1-c1nc2ccccc2s1	-10%	-7%	5%[10 µM]	3.2µM*	11%
CCC(C(=O)N1CCN(c2cc(Cl)ccc2C)CC1)n1nc(C)n2c(cc3occc32)c1=O (configuration not stated)	0%	x	x	x	x
O=C(O)CN(c1ccc(F)cc1)S(=O)(=O)c1ccc2c(c1)OCCO2	1%	x	3.2µM*	8%[46.1 µM]	2%
COC(=O)[C@@H]1CC[C@H](C)[C@@H](c2ccc(C)cc2)N1C(=O)c1ccc(/C=N/O[C@@H](C)CN2CCCCc3nc(C)c(C)cc32)cc1	x	13%	x	10µM*	-7%
Nc1ncnc2c1nc(Sc1ccc(Cl)cc1)n2[C@@H]1O[C@H]2COP(=O)(O)O[C@@H]2[C@H]1O	x	x	-17%[1.9 µM]	x	x
COc1ccc(C(=O)N=c2sc3c(C)ccc(OC)c3n2C)cc1OC	7%	-20%[9.22 µM]	-16%[10 µM]	-46%	29%
CC(=O)Nc1ccc(OCCC[n+]2ccccc2)cc1	-7%	0%[9.22 µM]	-2%[10 µM]	0%	-2%
Cc1ccc2nc(C3CCN(S(=O)(=O)c4ccc5ccccc5c4)CC3)[nH]c2c1	-1%	18µM*	-77%	-30%[46.1 µM]	x
N#CC1=C(N)C(C#N)(C#N)C(c2cccnc2)C2CN(C(=O)OCc3ccccc3)CC=C12 (configuration not stated)	52µM*	u	-89%[10 µM]	-42%	3%
Cc1ccccc1CCN(C(=O)CN1C(=O)c2ccccc2S1(=O)=O)C(C(=O)NCC1CCCO1)c1ccncc1 (configuration not stated)	3%	16µM*	22%[10 µM]	-20%[46.1 µM]	0%
Oc1ccc(COc2cccc3ccccc23)c2cccnc12	x	x	x	x	10%
COc1ccc(NC(=O)Cc2ccccc2)cn1	-9%	-6%	-19%	2%	0%
COc1cc([C@H](O)CO)ccc1O	x	x	5%[1.9 µM]	x	x
CNC(=S)N(CCO)Cc1cc2cc3c(cc2[nH]c1=O)OCCO3	6%	x	x	x	2.8µM*
COCCCNC(=O)CN1C(=O)/C(=C/c2ccccc2)Sc2ccccc21	3%	4%[9.22 µM]	32%[10 µM]	-23%	40µM*
CNC(=O)c1ccc(-c2sc3nc(N4CCOCC4)c4c(c3c2N)CC(C)(C)OC4)o1	7%	36%	-48%	4%[46.1 µM]	4.5µM*
CCOC(=O)c1ccc(Nc2c(-c3ccc(N(C)C)cc3)nc3nc[nH]n23)cc1	21%	x	x	x	x
C=CC(=O)OCCOCCOC(=O)C=C	x	x	-195%	x	x
CN1CC[C@@]2(CCN3CCc4c(oc5ccccc45)[C@@H]3C2)N(C)C1=O	x	x	-2%[1.9 µM]	x	x
